The assay is described as follows: qHTS assay for re-activators of p53 using a Luc reporter: Hit Validation with no p53 Expressed. The gist of the method:
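Counter-screen of primary hits in a cell line not transfected with p53, in Opti-MEM with 10% FBS; compounds at several concentrations (10 mM stock, 1:5; top 46.1 µM in well), 24 h at 37 deg C, 5% CO2. Luminescence read after 10 min with Amplite reagent.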
(In general: qHTS replaces the single test concentration by a dilution series.)

Records with an inconclusive call do not appear. Where a call stands in place of a potency, no number is given. The source made the active and inactive calls. Calls follow the shape of the dose curve; as a rule, active = well fitted activation curve with a large enough effect; inconclusive = small, poorly fitted or top-dose-only effect; inactive = no such curve, though single readings can be large or run the other way.
Potency is read from the fitted curve at half-maximal effect.

With `OCCNc1nc(NCc2ccccc2)c2ccccc2n1`, the Potency entry is “inactive”.

As to `O=C1CCCC(O)=C1N=Nc1ccc2c(c1)OCO2`, the Potency entry is “inactive”.

Turning to `Cc1ccc(C(=O)OC(C)C(=O)Nc2ccc3c(c2)OCO3)c(O)c1` (stereo not given), the Potency result is “inactive”.

As for `CN(C(=O)CSc1nnc(-c2ccco2)o1)C1CCCCC1`, the Potency entry is “inactive”.

In the case of `Cc1csc(NC(=O)/C=C/c2ccc(C)o2)n1`, the Potency result is “inactive”.

With `COc1ccccc1Oc1c(C)oc2c(CN(C)C)c(O)ccc2c1=O`, the Potency result is “inactive”.

On to `COCCCNC(=O)Nc1ccc(Br)cc1Cl`, for which the Potency entry is “inactive”.

As to `Cc1cc(C)c2nc(NNC(=O)c3ccc(S(=O)(=O)N4CCc5ccccc5C4)cc3)sc2c1`, the Potency result is “inactive”.

On to `Cc1ccc(C(=O)Nc2ccn(C)n2)cc1`, for which the Potency result was “inactive”.

Turning to `C/C(CC(C)C)=N\NC(=O)Nc1ccccc1`, the Potency result is “inactive”.

With `N=C1C(c2nc3ccccc3s2)=C(O)CN1Cc1ccccc1`, the Potency result is “inactive”.

In the case of `CCN(CC)C(=O)CSC(=Nc1ccccc1F)NC#N`, the Potency entry was “inactive”.

On to `Cc1cc(C(c2nnnn2Cc2ccccc2)N2CCOCC2)c(C)n1-c1ccc2c(c1)OCO2` (stereo not given), for which the Potency entry is “inactive”.

Regarding `Cc1ccc(NC(=S)NC(=O)c2cccs2)cc1F`, the Potency entry was “inactive”.

Take `COc1cc(/C=C/C(=O)N2C(=O)c3cccc(N)c3C2=O)cc(OC)c1OC`: the Potency result is “inactive”.

As for `O=[N+]([O-])c1ccc(Cl)cc1Sc1nc2ccccc2o1`, the Potency result is “inactive”.

As for `O=C(c1ccc(N2CCN(S(=O)(=O)c3ccccc3)CC2)c([N+](=O)[O-])c1)N1CCOCC1`, the Potency result is “inactive”.

On to `COc1ccc([N+](=O)[O-])cc1NC(=O)C1CCCCC1C(=O)O` (stereo not given), for which the Potency result was “inactive”.

`CC(=O)/C=C(\C)Nc1ccc(-c2cnc(-c3ccccc3)o2)cc1`: the Potency result is “inactive”.

On to `O=C(c1ccco1)n1c(=S)nc2ccccn21`, for which the Potency result is “inactive”.

Regarding `O=C(COC(=O)c1cc2ccccc2oc1=O)Nc1cccc(S(=O)(=O)N2CCCCCC2)c1`, the Potency entry was “inactive”.

Take `Cc1ccc(C(=O)OCC(=O)NCC2COc3ccccc3O2)cc1` (stereo not given): the Potency result was “inactive”.

Take `Cc1cc(C)cc(OCC(=O)NNC(=O)c2ccccn2)c1`: the Potency result was “inactive”.

On to `CCOCC(=O)Nc1nc2ccc(OCC)cc2s1`, for which the Potency entry is “inactive”.

On to `CCN1CCN(CC(=O)Nc2nc3ccc(C)cc3s2)CC1`, for which the Potency entry was “inactive”.

`CC(C)(C)c1cc(-n2ccnc2)n2ncc(-c3ccc(Cl)cc3)c2n1`: the Potency result is “inactive”.

As to `c1ccc(-c2cn3nc(-c4ccccc4)cnc3n2)cc1`, the Potency result is “inactive”.

Regarding `Cc1ccc(-c2cc(-c3ccccc3Cl)[nH]n2)c(O)c1`, the Potency entry was “inactive”.

Turning to `Clc1ccc(Nc2nc(-c3cccs3)cs2)nc1`, the Potency entry was “inactive”.

Turning to `O=C(CNc1ccccc1)N/N=C/c1c[nH]c2ccccc12`, the Potency result was “inactive”.

Consider `C=CCNc1ncnc2c1cnn2-c1ccc(Cl)cc1`, for which the Potency entry was “inactive”.

Turning to `N#CC(c1ccccc1)C1CCN(Cc2ccccc2)CC1` (stereo not given), the Potency result was “inactive”.

For the compound `Cc1ccc(NC(=O)/C(Cl)=C/c2ccccc2)cc1C`, the Potency entry was “inactive”.

With `O=C(N/N=C\c1cccc(Cl)c1)c1n[nH]c2c1CCCC2`, the Potency entry is “inactive”.

In the case of `CCOC(=O)c1c(NC(=O)C2COc3ccccc3O2)sc2c1CCN(Cc1ccccc1)C2` (stereo not given), the Potency entry is “inactive”.

Consider `Cc1ccnc(NC(=O)c2sc3cc(Cl)ccc3c2Cl)c1`, for which the Potency result is “inactive”.

As for `CC(Cc1ccccc1)NC(=O)c1ccc([N+](=O)[O-])cc1` (stereo not given), the Potency entry is “inactive”.

For `CC(/C=N/Nc1nc2ccccc2[nH]1)=C\c1ccccc1`, the Potency was 116 nM (active).

For the compound `CC1CCN(C2=C(NS(=O)(=O)c3ccc(Br)cc3)C(=O)c3ccccc3C2=O)CC1`, the Potency result is “inactive”.

Turning to `CCN(CC)CCN1C(=O)C(=O)/C(=C(/O)c2cnn(-c3ccccc3)c2C)C1c1ccc(C)o1` (stereo not given), the Potency entry is “inactive”.

For `CCOC(=S)SCC(=O)Nc1nc(-c2ccc(Br)cc2)cs1`, the Potency entry was “inactive”.

For the compound `C(=C\c1nc(-c2ccccc2)no1)/c1ccccc1`, the Potency result was “inactive”.

Regarding `CC(=O)NC(=S)Nc1ccc(NC(=O)c2cccs2)cc1`, the Potency entry is “inactive”.

Take `COCC(=O)Nc1nnc(COc2ccccc2)s1`: the Potency entry was “inactive”.

Consider `COc1ccccc1-c1nc(-c2ccc(Br)o2)no1`, for which the Potency is 820 nM (active).

The record behind these values is PubChem BioAssay AID624331 (National Center for Advancing Translational Sciences (NCATS), 2012).
